Source: the antibiotic and cytotoxicity screens of Wong et al. (2023)
Out of some 39,000 compounds screened, about 3,300 (8.5%) were called active. The full list was thinned out, with actives kept by preference.

test system: HepG2; assay: cytotoxicity call (relative viability < 0.9); details: 10 µM

SMILES | cytotoxicity call
O=C(Cn1cnnn1)NC1C(=O)N2C(C(=O)O)=C(CSc3nncs3)CSC12 (configuration not stated) | inactive
C[C@H]1CN([C@@H](C)CO)C(=O)c2cc(C#Cc3cccnc3)cnc2O[C@@H]1CN(C)Cc1ccc(F)cc1 | inactive
C[C@@H]1CCCCO[C@@H](CN(C)C(=O)Nc2ccc(C(F)(F)F)cc2)[C@H](C)CN([C@@H](C)CO)C(=O)c2cc(NS(=O)(=O)c3ccc(Cl)cc3)ccc2O1 | inactive
C[C@H](CO)N1C[C@H](C)[C@H](CN(C)C(=O)Nc2ccc(C(F)(F)F)cc2)Oc2ccc(NC(=O)Cc3cn(C)c4ccccc34)cc2CC1=O | inactive
CN(C)CCOC(=O)COc1ccc(Cl)cc1.Cl | inactive
C[C@@H]1CN([C@H](C)CO)C(=O)c2cc(NC(=O)Nc3cccc4ccccc34)ccc2O[C@@H]1CN(C)S(=O)(=O)c1ccc(Cl)cc1 | inactive
C[C@@H]1CN([C@H](C)CO)C(=O)Cc2cc(NC(=O)CCC(F)(F)F)ccc2O[C@@H]1CN(C)Cc1ccc(-c2ccccc2)cc1 | active
CCCNC(=O)c1cc2c(c(-c3cccc(-c4ccc(F)cc4)c3)n1)[C@@H](CCO)N([S@](=O)C(C)(C)C)C2 | inactive
Cc1ccc(S(=O)(=O)Nc2ccc3c(c2)C(=O)N([C@H](C)CO)C[C@@H](C)[C@H](CN(C)C(=O)Nc2ccc(F)cc2)OCCCC[C@@H](C)O3)cc1 | active
O=C1O[C@@H](c2ccccc2)[C@@H](c2ccccc2)N2[C@@H](c3ccccc3OCCO)[C@]3(C(=O)Nc4ccc(C#CC5=CCCCC5)cc43)[C@@H](C(=O)N3CCCCCCC3)[C@H]12 | active
CC(C)CNC(=O)C(=O)NC(C)C | inactive
C[C@H]1CN([C@@H](C)CO)C(=O)c2cccc(NC(=O)Nc3ccc(F)cc3)c2O[C@@H]1CN(C)C(=O)Nc1ccc(C(F)(F)F)cc1 | inactive
CCO[C@H]1OC(C(=O)N2CCN(Cc3ccc4c(c3)OCO4)CC2)=C[C@@H](c2ccc(C(F)(F)F)cc2)[C@@H]1CCCOC(=O)NCCCCCC(=O)NO | inactive
COCC(=O)N1[C@@H]2c3ccc(C4=CCCC4)c(=O)n3C[C@@H]2[C@@H](CO)[C@@H]1C(=O)N1CCN(C)CC1 | inactive
COc1cc2c(cc1OC)-c1cc3ccc(OC)c(OC)c3c[n+]1CC2.[Cl-] | inactive
Cc1ccc(S(=O)(=O)N(C)C[C@@H]2Oc3ccc(NC(=O)Nc4ccc(C(F)(F)F)cc4)cc3C(=O)N([C@@H](C)CO)C[C@@H]2C)cc1 | inactive
O=C(Nc1ccc(C(F)(F)F)cc1)Nc1ccc2c(c1)[C@@H]1C[C@@H](CC(=O)N3CCc4ccccc4C3)O[C@H](CO)[C@@H]1O2 | active
Cc1ccc2nc(SCc3c(C)c(C)cc(C)c3C)[nH]c2c1 | inactive
C[C@@H]1CN([C@@H](C)CO)C(=O)c2cc(NC(=O)Nc3ccccc3)ccc2O[C@@H](C)CCCCO[C@H]1CN(C)C(=O)CCC(F)(F)F | inactive
C[C@@H]1CN([C@@H](C)CO)S(=O)(=O)c2ccc(C#Cc3cccc(F)c3)cc2O[C@@H]1CN(C)S(=O)(=O)c1ccccc1F | inactive
C[C@@H]1CCCCO[C@@H](CN(C)Cc2ccc(C(F)(F)F)cc2)[C@@H](C)CN([C@H](C)CO)C(=O)c2cc(N(C)C)ccc2O1 | inactive

SMILES | cytotoxicity call
Cc1noc(C)c1S(=O)(=O)Nc1ccc2c(c1)C(=O)N([C@@H](C)CO)C[C@@H](C)[C@H](CN(C)S(C)(=O)=O)OCCCC[C@@H](C)O2 | inactive
C[C@H](CO)N1C[C@H](C)[C@H](CN(C)C(=O)NC2CCCCC2)Oc2c(NS(=O)(=O)c3cn(C)cn3)cccc2C1=O | inactive
C[C@H]1CCCCO[C@H](CN(C)C(=O)Nc2ccc(C(F)(F)F)cc2)[C@@H](C)CN([C@@H](C)CO)C(=O)c2cc(NS(=O)(=O)c3ccccc3)ccc2O1 | active
CCOC(=O)c1cccc([C@@H]2CC(=O)N(C(=O)OCc3ccccc3)[C@@H]2C(=O)Nc2cccc3cccnc23)c1 | inactive
CCCN(C)C[C@H]1OCCCC[C@H](C)Oc2ccc(NC(=O)Nc3cccc4ccccc34)cc2C(=O)N([C@@H](C)CO)C[C@H]1C | inactive
C[C@@H]1CN([C@H](C)CO)C(=O)c2cccc(NC(=O)c3ccncc3)c2O[C@@H]1CN(C)Cc1ccc(-c2ccccc2)cc1 | inactive
COc1ccc(CN(C)C[C@@H]2Oc3c(NC(=O)c4ccc(-c5nccs5)cc4)cccc3C(=O)N([C@H](C)CO)C[C@@H]2C)cc1 | inactive
Cc1noc(C)c1NC(=O)Nc1ccc2c(c1)CC(=O)N([C@H](C)CO)C[C@H](C)[C@@H](CN(C)Cc1ccc(Oc3ccccc3)cc1)O2 | inactive
C[C@H](CO)N1C[C@H](C)[C@H](CN(C)Cc2ccc(Oc3ccccc3)cc2)Oc2ccc(NC(=O)Cc3ccccc3)cc2CC1=O | inactive
C[C@@H]1CN([C@@H](C)CO)C(=O)c2cc(NC(=O)Nc3ccccc3)ccc2O[C@@H](C)CCCCO[C@@H]1CN(C)Cc1ccc(C(F)(F)F)cc1 | active
C[C@H]1CN([C@@H](C)CO)C(=O)Cc2cc(NC(=O)Nc3cccc4ccccc34)ccc2O[C@@H]1CN(C)Cc1ccc(C(F)(F)F)cc1 | inactive
CC(C)C#Cc1cnc2c(c1)C(=O)N([C@@H](C)CO)C[C@@H](C)[C@@H](CN(C)C(=O)c1ccc3c(c1)OCO3)O2 | inactive
COc1ccc(CN(C)C[C@@H]2Oc3ccc(NC(=O)Cn4cnnn4)cc3CC(=O)N([C@@H](C)CO)C[C@@H]2C)cc1 | inactive
CC(C)(C)NCCCCOc1ccc(Cl)cc1C(C)(C)C | active
CC(=O)c1cccc(C(F)(F)F)c1 | inactive
C[C@H](CO)N1C[C@H](C)[C@H](CN(C)C(=O)Nc2ccc(C(F)(F)F)cc2)Oc2ncc(C3=CCCC3)cc2C1=O | inactive
COc1ccc(NC(=O)Nc2cccc3c2O[C@@H](CN(C)C(=O)Nc2cccc4ccccc24)[C@H](C)CN([C@@H](C)CO)C3=O)cc1 | inactive
Cc1noc(C)c1NC(=O)Nc1cccc2c1O[C@@H](CN(C)S(C)(=O)=O)[C@H](C)CN([C@H](C)CO)C2=O | inactive
C[C@@H]1CN([C@@H](C)CO)C(=O)c2cc(NS(=O)(=O)c3ccc(F)cc3)ccc2O[C@@H](C)CCCCO[C@@H]1CN(C)CC1CCCCC1 | inactive
COc1cccc(-c2ccc3c(c2)O[C@H](CN(C)C(=O)C2CCOCC2)[C@@H](C)CN([C@H](C)CO)S3(=O)=O)c1 | inactive
Cc1noc(C)c1S(=O)(=O)Nc1ccc2c(c1)C(=O)N([C@H](C)CO)C[C@H](C)[C@H](CN(C)C(=O)Nc1ccc(C(F)(F)F)cc1)OCCCC[C@H](C)O2 | inactive

SMILES | cytotoxicity call
C[C@H](CO)N1C[C@H](C)[C@@H](CN(C)Cc2ccc(Oc3ccccc3)cc2)Oc2ccc(NC(=O)Cc3cn(C)c4ccccc34)cc2CC1=O | inactive
CCOc1cc2ncc(C#N)c(Nc3ccc(OCc4ccccn4)c(Cl)c3)c2cc1NC(=O)/C=C/CN(C)C | active
O=C(Nc1ccccc1)c1ccccc1 | inactive
COc1ccc(S(=O)(=O)Nc2ccc3c(c2)CC(=O)N([C@H](C)CO)C[C@@H](C)[C@H](CN(C)Cc2ccc(Oc4ccccc4)cc2)O3)cc1 | active
C[C@@H]1CN([C@@H](C)CO)C(=O)Cc2cc(NC(=O)Nc3ccc(C(F)(F)F)cc3)ccc2O[C@H]1CN(C)C(=O)NC1CCCCC1 | inactive
N[C@@H](Cc1ccc(Cl)cc1)C(=O)O | inactive
O=C(C[C@H]1CC[C@H]2[C@@H](COC[C@H](O)CN2C(=O)Nc2ccc(Cl)cc2)O1)NC1Cc2ccccc2C1 | inactive
COc1ccccc1NC(=O)N(C)C[C@@H]1Oc2ncc(C#CCN(C)C)cc2C(=O)N([C@@H](C)CO)C[C@@H]1C | inactive
COc1cccc(C#Cc2ccc3c(c2)O[C@H](CN(C)C(=O)c2ccccn2)[C@H](C)CN([C@@H](C)CO)S3(=O)=O)c1 | inactive
C[C@@H]1CN([C@@H](C)CO)C(=O)c2cc(NC(=O)CCCN(C)C)ccc2O[C@@H](C)CCCCO[C@@H]1CN(C)C | inactive
C[C@@H]1CN([C@H](C)CO)S(=O)(=O)c2ccc(-c3cncnc3)cc2O[C@@H]1CN(C)C(=O)CN(C)C | inactive
Clc1ccc(/C=C/C2=Nc3cccc4cccc(c34)N2)cc1 | inactive
C[C@H](CO)N1C[C@H](C)[C@H](CN(C)S(=O)(=O)c2cccc(F)c2)Oc2ncc(Br)cc2C1=O | inactive
C[C@@H]1CCCCO[C@@H](CN(C)CC2CCCCC2)[C@@H](C)CN([C@H](C)CO)C(=O)c2cc(NC(=O)Nc3ccccc3)ccc2O1 | active
C[C@H](CO)N1C[C@H](C)[C@@H](CN(C)C(=O)Nc2cccc(Cl)c2Cl)OCc2ccccc2-c2c(n(C)c3ccccc23)C1=O | active
C[C@@H]1CN([C@@H](C)CO)C(=O)c2cc(NS(=O)(=O)c3cn(C)cn3)ccc2O[C@@H](C)CCCCO[C@H]1CN(C)S(=O)(=O)c1cn(C)cn1 | inactive
O=C(C[C@H]1CC[C@@H](NC(=O)c2cnccn2)[C@@H](CO)O1)NCc1ccccc1F | inactive
CN(C)CCN1C[C@@H]2CN(C(=O)[C@H]3CCOC3)C[C@H]2C1=O | inactive
C[C@@H]1CN([C@H](C)CO)C(=O)c2cc(NC(=O)C3CCCCC3)ccc2O[C@@H](C)CCCCO[C@@H]1CN(C)S(=O)(=O)c1ccc(F)cc1 | inactive
C[C@@H]1CN([C@@H](C)CO)C(=O)c2cccc(NC(=O)c3cnccn3)c2O[C@H]1CN(C)C(=O)Nc1ccc2c(c1)OCO2 | inactive
